SKOV3 invasion – inhibitors of ovarian cancer cell adhesion and invasion in omental model; 46,000 compounds, 0.1% hits; Potency, µM (highest dose often 45.8 µM), for the others: top-dose activity change, negative = inhibition, usual class: inhibitors; SKOV3ip1-GFP adhesion/invasion on 3D omental model, fluorescence;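 further: plate controls were DMSO wells for no effect and tomatine positive control wells for full effect; nearly all actives have a fitted effect of over 65% in size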
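qHTS, 4-pt dose (0.36-46 umol/L); SKOV3ip1-GFP, 1,200 cells/well, no FBS; primary omental fibroblast/mesothelial co-culture 48 h pre-grown; 2 h RT + 16 h 37 C; PBS wash, 4% PFA; GFP count 488/509 nm.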
p53null 39C kill – kills p53 null cells at the nonpermissive temperature; 55,000 compounds, 0.97% hits; AID 904; H1299 p53-null (neo) cells, 39C, ATPlite viability, 24 h; Potency, µM (doses to about 46.1 µM), for inactives: at the highest dose activity, negative = cell killing, actives largely listed as cytotoxic;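 further: 0% = DMSO only and -100% = full killing by 100 µM tamoxifen; nearly all actives have a fitted effect of over 50% in size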
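Cells seeded at 600/well, 37C overnight. Compound added (up to 46 uM), plates shifted to 39C for 24 hr. ATPlite added, luminescence read after 20 min at room temperature.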
pS6 MEF inh – reduces mTORC1 signaling in Tsc2 and p53 null MEF cells | Tsc2-/- p53-/- MEF, phospho-rpS6 immunofluorescence/PI, 24 h | AID 493208 | Potency, µM (series often up to 38.3 µM), inactives show top-dose activity change, negative = inhibition, actives largely listed as inhibitors | 44,000 compounds, 0.78% hits;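 further: plate controls were DMSO for no effect and rapamycin for full effect; nearly all actives have a fitted effect of over 50% in size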
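Immunofluorescence of rpS6 phosphorylation in Tsc2-/-, p53-/- MEFs after 24 h compound exposure, normalized to propidium iodide signal. Activity is expressed as % positive cells, thresholded with 7.5 nM rapamycin.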
PMP22 txn – PMP22 gene transcription modulation; AID 1508649; Potency, µM (highest dose often 57.5 µM), for inactives: top-dose activity change, negative = inhibition, actives largely listed as inhibitors; 43,000 compounds, 2% hits; S16 Pmp22-F2sN Schwann cells, FLuc/NLuc coincidence luminescence, 24 h; active means clear falling dose curves in both reporters; inconclusive means both reporters move, but less clearly or upward; inactive means either reporter flat; the % is the NLuc reporter signal
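Rat S16 Pmp22-F2sN cells, 500-1,000/well in phenol red-free DMEM + 10% FBS, compound-treated 24 h (37C, 5% CO2). Luminescence: FLuc read, Stop&Glo added, NLuc read.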
p53null 32C kill – kills p53 null cells at the permissive temperature; H1299-neo p53 null cells, ATP luminescence, 24 h, 32C; Potency, µM (titrated, usually from 46.1 µM), for inactives: at the highest dose activity change, negative = cytotoxicity, actives largely listed as cytotoxic; AID 903; 55,000 compounds, 0.62% hits;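 further: 0% = DMSO only and -100% = full killing by 100 µM tamoxifen; nearly all actives have a fitted effect of over 55% in size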
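Cells lacking p53 (H1299-neo) are plated at 600 per well and allowed to settle overnight at 37C. Test compounds (up to 46 uM) are added and held 24 hours at 32C, then ATP is quantified by luminescence.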
S16 F2sN tox – cytotoxicity in S16 Pmp22-F2sN Schwann cells | S16 Pmp22-F2sN Schwann cells (luciferase reporters placed in the Pmp22 gene) viability, CellTiter-Glo, 24 h | Potency, µM (top dose mostly 57.5 µM), for the others: top-dose activity change, negative = cytotoxicity, most hits filed as cytotoxic | 43,000 compounds, 0.48% hits; further: nearly all actives have a fitted effect of over 65% in size
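CellTiter-Glo counter-screen, qHTS, 1536-well. Cells: S16(c9) Pmp22-F2sN, 500-1,000/well in DMEM + 10% FBS. Cpd 23 nL pin transfer, 24 h, 37C/5% CO2. Read: luminescence, CCD imager.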
Starred values were filed as active, the others as inactive; i = inactive; ? = inconclusive; · = no result given. Only some compounds are listed: those with a hit (about 3% of all), similar ones and a draw of the others. Unless noted, the call rests on the fitted dose curve; in most records, active means well fitted curve in the direction sought with a large enough effect; inconclusive means small, poorly fitted or top-dose-only effect, or another doubt; inactive means no such curve, though single readings can be large; an effect the other way counts as inactive or inconclusive. Unless noted, on the % scale 0 is the no-effect control and ±100 the full control effect; potency means the concentration at half of the fitted maximal effect.

SMILES | SKOV3 invasion | p53null 39C kill | pS6 MEF inh | PMP22 txn | p53null 32C kill | S16 F2sN tox
CCOc1cccc(C2CC(=O)Nc3cc4c(cc32)OCCO4)c1 (stereo unspecified) | -18.4% | 7.4% | 20.7µM* | ? | 27.2% | ?
Cc1ccc2nc(-c3sc4nc(C)ccc4c3N)[nH]c2c1 | · | 10µM* | · | · | 11.2µM* | ·
Cc1ccc(-c2nnc(Nc3cccc(Br)c3)c3ccccc23)cc1S(=O)(=O)N1CCN(C)CC1 | -25.1% | 25.3% | 1.9% | ? | 13.7% | ?
CCN(C(=O)CSc1nc2ccccc2nc1Cc1ccc(F)cc1)c1cccc(C)c1 | 42.6% | 25.0% | 3.9% | -50.8% | 44.4% | -15.1%
Cc1cnc(-c2cc(N3CCN(C(=O)CCS(C)(=O)=O)CC3)ncc2Cl)c(C)c1 | 16.6% | · | · | · | · | ·
CCNC(=O)c1noc(-c2cc(C(C)C)c(O)cc2O)c1-c1ccc(CN2CCOCC2)cc1 | 34.6% | · | · | · | · | ·
CC(=O)Nc1ccc(NC(=O)c2oc3ccc4c(c3c2C)C(=O)CC(C)(C)O4)cc1 | i | 3.16µM* | -2.4% | ? | 3.98µM* | ?
CC(=O)N(Cc1cccnc1)c1nc2ccc(F)cc2s1 | 0.7% | -17.4% | -0.1% | -15.8% | -6.7% | -16.5%
O=C(Nc1nc2c(s1)CCCC2)c1ccc2ncsc2c1 | · | 11.2µM* | · | · | 12.6µM* | ·
O=C(NCCCN1CCN(c2ccccc2F)CC1)c1cc2c(s1)-c1ccccc1OC2 | ? | 31.6µM* | ? | ? | 7.2% | -0.7%
CN1CCN(C2(CNC(=O)c3ccc(C(C)(C)C)cc3)CCCCC2)CC1 | i | -16.6% | 16.5µM* | ? | -2.0% | ?
O=C(NCCCN1CCN(c2ccccc2F)CC1)C1COc2ccccc2C1 (stereo unspecified) | 6.3% | 1.0% | -0.6% | -21.6% | -5.5% | -3.4%
COc1ccc(OC(=O)c2cc(-c3ccc4c(c3)OCCO4)on2)cc1 | -9.7% | ? | -9.5% | -16.4% | 12.6µM* | 1.0%
Cc1ccc(O)c(C(CC(=O)NCC2(c3ccccc3)CCCC2)c2ccccc2)c1 (stereo unspecified) | ? | ? | 18.5µM* | ? | ? | ?
CC(=O)Nc1ccc(NC(=O)CN(C)S(=O)(=O)c2ccc3c(c2)CCCC(=O)N3)cc1 | i | -13.8% | 6.2% | 9.4% | 5.4% | -17.0%
CC1(C)CCC[C@@]2(C)[C@@H]1CC[C@@]1(C)OC(=O)C[C@H]21 | -7.7% | · | · | · | · | ·
CCOc1cccc(-c2nc3ccccc3c(=O)o2)c1 | i | ? | -4.6% | -37.0% | 12.6µM* | -21.8%
COc1ccc2c(c1)Cc1sc(NC(=O)c3cccc(Cl)c3)nc1-2 | 1.0% | 5.1% | -9.0% | -27.5% | 15.8µM* | ?
Nc1c(C(=O)NCc2ccccc2)nnn1Cc1cccc(Br)c1 | i | -10.8% | -22.1% | 3.03µM* | -1.9% | ?
Cc1cc(C)cc(OC(=O)c2cc(-c3ccc4c(c3)OCCO4)on2)c1 | 4.8% | 31.6µM* | 1.4% | -9.3% | ? | 4.4%
Cc1cc(C)cc(NC(=O)c2ccc3c(c2)nnn3C2CCCC2)c1 | 4.1% | -14.0% | -22.7% | ? | -8.7% | 11.2µM*
C[C@@H](Cc1cc2c(c(C(N)=O)c1)N(CCCO)CC2)NCCOc1ccccc1OCC(F)(F)F | -1.9% | · | · | · | · | ·
Cc1ccc(NC(=O)Cn2cc(C(=O)C3CCCCC3)c3ccccc32)c(C)c1 | 3.8% | -13.7% | 1.0% | ? | 9.3% | -26.7%
CN(C)CC(C)(C)CNc1nn2c(-c3ccccc3)nnc2cc1C1CCC1 | -16.1% | · | · | · | · | ·
COc1cccc(-c2noc(-c3cc4ccccc4oc3=O)n2)c1OC | -2.4% | -6.8% | -1.6% | -2.1% | -28.9% | 9.7%
SMILES | SKOV3 invasion | p53null 39C kill | pS6 MEF inh | PMP22 txn | p53null 32C kill | S16 F2sN tox
O=C(NC1CC1)c1ccc(Cn2c(SCc3ccccc3F)nc3cccnc32)cc1 | 8.9% | 12.6µM* | -11.7% | ? | ? | ?
COC1=C2C[C@@H](C)C[C@H](OC)[C@@H](O)[C@@H](C)C=C(C)[C@H](OC(N)=O)[C@@H](OC)C=CC=C(C)C(=O)NC(=CC1=O)C2=O | -4.8% | · | · | · | · | ·
Nc1nccc(-c2ccc3noc(-c4ccc(Cl)cc4)c3c2)n1 | -12.8% | · | · | · | · | ·
CCOc1ccc(C2=C(C(=O)CC)Sc3nncn3N2C(=O)CC)cc1 | -19.2% | ? | ? | ? | 12.6µM* | ?
Cc1ccccc1NC(=O)CSc1ncc2c(n1)-c1ccccc1N(C)S2(=O)=O | -9.5% | 2.8% | -3.0% | 10.6% | -7.0% | 0.3%
Cc1nn(-c2ccccc2Cl)c(Cl)c1/C=N/Nc1cccc(C(=O)O)c1 | · | 14.1µM* | · | · | 10µM* | ·
NC(=O)c1nn2c(C(F)(F)F)cc(-c3ccc(Br)cc3)nc2c1Cl | -3.4% | 11.9% | -2.1% | -18.9% | -7.2% | 28.2µM*
COc1ccccc1NC(=O)CSc1nnc2c3ccccc3n(C(C)C)c2n1 | -8.1% | 38.2% | 14.7µM* | ? | 31.9% | ?
Cc1cncn1CCc1nc2c3ccccc3nc(SCC(=O)Nc3ccc(F)cc3)n2n1 | 0.6% | -2.1% | 0.2% | -19.9% | -1.7% | 5.0%
CN(C)[C@@H](CCOc1cccc2ccccc12)c1ccccc1 | 4.3% | · | · | · | · | ·
Cc1ccc(C(=O)Nc2nc3ccc(S(C)(=O)=O)cc3s2)o1 | · | 10µM* | · | · | 12.6µM* | ·
COc1cc(Nc2nc3ccccc3nc2NS(=O)(=O)c2ccc(NC(=O)c3ccc(C)c(OC)c3)cc2)cc(OC)c1 | 6.3% | · | · | · | · | ·
CCc1ccc(NC(=O)c2cc(=O)c3ccc(C)c(C)c3o2)cc1 | -18.5% | 1.4% | ? | 16.3µM* | 8.8% | ?

Compound activity as filed in PubChem.
